Test results reported in PubChem BioAssay (NCATS).
Records with an inconclusive call do not appear. Activity calls are given as the source filed them. The call rests on the fitted dose curve; in most records, active means well fitted curve in the direction sought with a large enough effect; inconclusive means small, poorly fitted or top-dose-only effect, or another doubt; inactive means no such curve, though single readings can be large; an effect the other way counts as inactive or inconclusive.

Molecular target: Aldehyde dehydrogenase, mitochondrial (Homo sapiens) (UniProt P05091)
Experiment: qHTS for Inhibitors of the Aldehyde Dehydrogenase Family (ALDH2) Primary screen (AID 2061308);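 further: plate controls were vehicle for no effect and reference inhibitor for full effect; nearly all actives have a fitted effect of over 55% in size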
Settings: ALDH2 enzyme inhibition qHTS, 1536-well; series mostly up to 56 µM; activity change, negative = inhibition: at the top concentration

SMILES	activity change, negative = inhibition	Potency
COc1ccccc1NC(=O)C1=C(C)NC(Nc2nc3ccccc3o2)=NC1c1ccccc1Br (stereo not drawn)	2.34% (inactive)	–
CC1=C(C(=O)Nc2nc3ccccc3s2)C2(CCCC2)N=C(Nc2nc3ccccc3o2)N1	3.98% (inactive)	–
Cc1ccc(C(=O)Nc2nnc(-c3ccco3)o2)cc1	-1.93% (inactive)	–
Cc1sc(NC(=O)Cc2ccc3c(c2)OCO3)nc1-c1ccc2c(c1)CCN2C(=O)c1ccccc1Cl	-4.31% (inactive)	–
COC(=O)C1=CO[C@@H](O[C@@H]2O[C@H](CO)[C@@H](O)[C@H](O)[C@H]2O)[C@H]2[C@@H]1CC(OC)O[C@@H]2C (stereo partly drawn)	3.37% [at 28 µM] (inactive)	–
Cc1ccc(S(=O)(=O)Nc2cccnc2C(=O)Nc2nc(-c3ccccc3)cs2)cc1	3.94% (inactive)	–
Cn1cnc(S(=O)(=O)Nc2cnccc2C(=O)Nc2nc(-c3ccccc3)cs2)c1	-5.71% (inactive)	–
Cc1ccc(OCCn2c(CCNC(=O)CCc3ccccc3Br)nc3ccccc32)cc1	8.05% (inactive)	–
CCN(CC)CCCC(C)n1c(-c2ccccc2)nc2c(N(CCOC)CCOC)nc(C)nc21 (stereo not drawn)	5.24% (inactive)	–
Oc1ccc(COC2CCCC2)c2cccnc12	-0.999% (inactive)	–
O=C(Cc1nnc(CNC(=O)c2ccccc2)s1)Nc1ccc(C(F)(F)F)cc1Cl	-1.51% (inactive)	–
Cn1ncc(Cl)c1-c1cc(C(=O)N[C@H](CN)Cc2ccc(F)c(F)c2)oc1Cl	6.81% (inactive)	–
O=C1CCCC2=C1C(c1[nH]ncc1Cl)NC(=NCc1cccnc1)N2 (stereo not drawn)	-4.43% (inactive)	–
O=C1c2ccccc2C(=O)N1c1nccs1	-15.1% (inactive)	–
CCC(C)C(=O)Oc1cc(C)ccc1C1(COC(=O)C(C)C)CO1 (stereo not drawn)	-7.82% (inactive)	–
Cn1c2cc(C#N)sc2c2cnn(Cc3ccccc3F)c(=O)c21	–	inactive
COc1ccc2nc(-c3ccccc3OCc3ccccc3)sc2c1	1.65% (inactive)	–
O=S(=O)(NCC1CCC(NS(=O)(=O)c2c(F)cccc2F)CC1)c1ccc2c(c1)OCCO2 (stereo not drawn)	11.3% (inactive)	–
O=C(Nc1ccc(-c2nc3ccccc3[nH]2)cc1)c1ccc2c(c1)OCCO2	10.5% (inactive)	–
O=C(Cc1ccccc1)Nc1sc2c(c1C(=O)Nc1cccc(Cl)c1)CCCC2	1.25% (inactive)	–
Cc1cc2c(s1)c1cnn(Cc3cccc(Br)c3)c(=O)c1n2C	5.38% (inactive)	–
Cc1cnc(-c2ccccc2C(C)C)nc1NCc1ccc(-c2ccc(F)nc2)cc1	5.29% (inactive)	–
Cc1cc2c(s1)c1cnn(Cc3ccccc3C)c(=O)c1n2C	10.2% (inactive)	–

Molecular target: Retinaldehyde dehydrogenase 3 (Homo sapiens) (UniProt P47895)
Experiment: qHTS for Inhibitors of the Aldehyde Dehydrogenase Family (ALDH1A3) Primary screen (AID 2061315);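 further: plate controls were DMSO vehicle for no effect and reference inhibitor for full effect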
Settings: ALDH inhibition qHTS; series mostly up to 56 µM; activity change, negative = inhibition: at the top concentration

SMILES	activity change, negative = inhibition	Potency
O=C(C[C@H]1CC[C@@H](C(=O)Nc2ccc(S(=O)(=O)Nc3nccs3)cc2)C1)c1ccccc1	25.4% (inactive)	–
CCc1nn2c(=O)cc(NC3CNC3)nc2s1	5.15% (inactive)	–
Cc1cc(NC(=O)Nc2nnc(-c3cccnc3)s2)ccc1Cl	–	inactive
COc1cc(O)c(C(CC(=O)N2CCCC(C)C2)c2ccc3c(c2)OCO3)c(OC)c1 (stereo not drawn)	11.7% (inactive)	–
COc1ccc(-c2nc3ccc(Cl)cc3c(=O)n2Cc2ccccc2)cc1COc1ccc(NC(C)=O)cc1	0.604% (inactive)	–
COc1ccc(-c2nc3ccc(OC)cc3s2)cc1	-12.8% (inactive)	–
COc1ccc(Nc2nn3c(=O)c4ccccc4nc3s2)cc1	-12.1% (inactive)	–
COc1ccc(C2=Nn3c(nnc3-c3ccccc3Cl)SC2)cc1OC	17.9% (inactive)	–
O=C(OCC#CCSc1nnc(-c2cccc3ccccc23)o1)c1ccc(Cl)c(C(F)(F)F)c1	-1.5% (inactive)	–
COc1ccc(-c2nnc3n2N=C(c2c(OC)cccc2OC)CS3)cc1	-1.54% (inactive)	–
CC(C)(C)OC(=O)Cc1nnc(C(C(=O)OCc2ccccc2)c2ccccc2)o1 (stereo not drawn)	5.38% (inactive)	–
CN(C)c1cccc(-c2cc(N3CCC(C(N)=O)CC3)ncn2)c1	-6.8% (inactive)	–
CCOc1ccc(CCNC(=O)C2COc3ccccc3O2)cc1OCC (stereo not drawn)	-4.29% (inactive)	–
Cc1ccc(S(=O)(=O)N2CCN(c3nc(C#N)nc4ccccc34)CC2)cc1	1.19% (inactive)	–
FC(F)(F)c1cccc(Nc2ccc(CNc3nc(-c4ccccc4C(F)(F)F)nc4ccccc34)cc2)c1	4.71% (inactive)	–
Cc1ccc(NS(=O)(=O)c2cc3c(cc2F)NC(=O)CC3)cc1Cl	–	inactive
O=C(N1CCc2cc([S+](=O)([O-])N3CCN([S+](=O)([O-])c4c(F)cccc4F)CC3)ccc2C1)C(F)(F)F	-12.8% (inactive)	–
COc1ccccc1NC(=O)C1=C(C)NC(Nc2nc3ccccc3o2)=NC1c1ccccc1Br (stereo not drawn)	7.18% (inactive)	–
CC1=C(C(=O)Nc2nc3ccccc3s2)C2(CCCC2)N=C(Nc2nc3ccccc3o2)N1	6.41% (inactive)	–
Cc1ccc(C(=O)Nc2nnc(-c3ccco3)o2)cc1	14.1% (inactive)	–

SMILES	activity change, negative = inhibition	Potency
Cc1sc(NC(=O)Cc2ccc3c(c2)OCO3)nc1-c1ccc2c(c1)CCN2C(=O)c1ccccc1Cl	3.89% (inactive)	–
COC(=O)C1=CO[C@@H](O[C@@H]2O[C@H](CO)[C@@H](O)[C@H](O)[C@H]2O)[C@H]2[C@@H]1CC(OC)O[C@@H]2C (stereo partly drawn)	0.661% [at 28 µM] (inactive)	–
Cc1ccc(S(=O)(=O)Nc2cccnc2C(=O)Nc2nc(-c3ccccc3)cs2)cc1	20.2% (inactive)	–
Cn1cnc(S(=O)(=O)Nc2cnccc2C(=O)Nc2nc(-c3ccccc3)cs2)c1	2.24% (inactive)	–
Cc1ccc(OCCn2c(CCNC(=O)CCc3ccccc3Br)nc3ccccc32)cc1	-1.39% (inactive)	–
CCN(CC)CCCC(C)n1c(-c2ccccc2)nc2c(N(CCOC)CCOC)nc(C)nc21 (stereo not drawn)	25.8% (inactive)	–
Oc1ccc(COC2CCCC2)c2cccnc12	43.4% (inactive)	–
O=C(Cc1nnc(CNC(=O)c2ccccc2)s1)Nc1ccc(C(F)(F)F)cc1Cl	1.94% (inactive)	–
Cn1ncc(Cl)c1-c1cc(C(=O)N[C@H](CN)Cc2ccc(F)c(F)c2)oc1Cl	-0.727% (inactive)	–
O=C1CCCC2=C1C(c1[nH]ncc1Cl)NC(=NCc1cccnc1)N2 (stereo not drawn)	0.136% (inactive)	–
O=C1c2ccccc2C(=O)N1c1nccs1	-11% (inactive)	–
CCC(C)C(=O)Oc1cc(C)ccc1C1(COC(=O)C(C)C)CO1 (stereo not drawn)	5.53% (inactive)	–
Cn1c2cc(C#N)sc2c2cnn(Cc3ccccc3F)c(=O)c21	–	inactive
COc1ccc2nc(-c3ccccc3OCc3ccccc3)sc2c1	-18.5% (inactive)	–
O=S(=O)(NCC1CCC(NS(=O)(=O)c2c(F)cccc2F)CC1)c1ccc2c(c1)OCCO2 (stereo not drawn)	-0.703% (inactive)	–
O=C(Nc1ccc(-c2nc3ccccc3[nH]2)cc1)c1ccc2c(c1)OCCO2	1.73% (inactive)	–
O=C(Cc1ccccc1)Nc1sc2c(c1C(=O)Nc1cccc(Cl)c1)CCCC2	-1.55% (inactive)	–
Cc1cc2c(s1)c1cnn(Cc3cccc(Br)c3)c(=O)c1n2C	2.93% (inactive)	–
Cc1cnc(-c2ccccc2C(C)C)nc1NCc1ccc(-c2ccc(F)nc2)cc1	2.89% (inactive)	–
Cc1cc2c(s1)c1cnn(Cc3ccccc3C)c(=O)c1n2C	-1.66% (inactive)	–
